The whole screen tested about 2,100 compounds, of which about 760 (36%) were called active.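 How the source made its calls: active means thallium-flux fluorescence traces judged by eye to show enhanced or reduced glutamate response, manual score 1 or -1, so both directions (some results past the limit were not filed as active); inactive means the rest, including fluorescent or raised-baseline compounds.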 Not all results are given here.

The test is described as follows: non-GIRK thallium flux modulation in mGlu8 cells, confirmation, counter-screen for GIRK activator project, cell-based, HEK-293 rmGlu8, no GIRK (AID 623868).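 Further: extra codes mark interference with 3 for fluorescent and 4 for baseline rise.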 The conditions noted are these: thallium flux fluorescence, at 10 µM, actives lie on both sides, codes: 1 enhancer, -1 blocker, 0 none, thallium stimulus containing EC20 glutamate. Background: Counterscreens check selectivity or assay interference.
On to `O=C(Nc1ccc(CN2CCOCC2)cc1)c1cc2ccccn2n1`, for which the manual score was 0 (inactive).

Take `O=C(CSCc1ccc(Br)cc1)N=Nc1c(O)[nH]c2ccccc12`: the manual score was 1 (active).

On to `COCCn1c(=S)[nH]c2cc(C(=O)N3CCN(c4ccc(F)cc4)CC3)ccc2c1=O`, for which the manual score is 0 (inactive).

On to `CCOc1ccccc1NC(=O)Nc1cccc(C(C)=O)c1`, for which the manual score is 0 (inactive).

Turning to `CCOc1ccc(Br)cc1/C(C)=N\NC1=NCCN1`, the manual score was 0 (inactive).

For `O=C(NC(=S)Nc1ccc(N2CCOCC2)cc1)c1cccc(Cl)c1`, the manual score is 1 (active).

Take `CO/N=C(\Cn1ncc(N2CCCC2)c(Cl)c1=O)c1ccc(Cl)cc1`: the manual score is 0 (inactive).

On to `CCOc1[nH]n(-c2ccc(Cl)cc2)c(=O)c1C=Nc1ccc(Cl)cc1`, for which the manual score was 0 (inactive).

On to `C#CC(CO)N(CCN(Cc1ccccc1)C(C#C)CO)Cc1ccccc1` (stereo unspecified), for which the manual score was 0 (inactive).

With `COc1ccc(/C=C/c2nc3sc4c(c3c(=O)o2)CCC4)cc1`, the manual score was 3 (inactive).

As to `O=S(=O)(Nc1ccc(S(=O)(=O)Nc2cccc3ccccc23)cc1)c1ccccc1`, the manual score is 0 (inactive).

Consider `Cc1ccccc1Cn1c(=N)n(CC(O)c2ccco2)c2ccccc21` (stereo unspecified), for which the manual score is 0 (inactive).

Regarding `Cc1c(C#N)c2ncn(CC#N)c(=O)c2n1-c1ccccc1`, the manual score was 0 (inactive).

As for `O=C(Nc1ccc(SC(F)F)cc1)C12CCC(CC1)C2`, the manual score is 0 (inactive).

`COc1cc(CNc2ccc(N3CCCC3)cc2)ccc1OCc1ccccc1`: the manual score was 0 (inactive).

Regarding `Cc1cccc(N=C2NC(=O)/C(=C/C=C/c3ccco3)S2)c1C`, the manual score was 1 (active).

As for `CC(C)CN1C(=O)/C(=C/c2cccs2)NC1=S`, the manual score is 1 (active).

`COc1ccc(NC(=O)CSc2nc3ccccc3c(=O)n2CCCN2CCCCC2)c(OC)c1`: the manual score is 0 (inactive).

For the compound `O=C(NN=c1c(=O)c2ccccc2c1=O)c1ccccc1`, the manual score was 1 (active).

For the compound `CCC(C)NC(=O)CN1C(=O)CC(C)(C)S(=O)(=O)c2ccccc21` (stereo unspecified), the manual score was 0 (inactive).

Regarding `COc1ccc2nc(N3C(=O)/C(=C/c4ccccc4)NC3=S)sc2c1`, the manual score was 1 (active).

With `O=S(=O)(Nc1ccccc1N1CCCCC1)c1ccc(Cl)s1`, the manual score was 1 (active).

With `CCCCn1c(SCC(=O)NCc2ccco2)nc2ccccc2c1=O`, the manual score was 1 (active).

On to `CN(C(=O)c1cccnc1)c1nnc(-c2cnccn2)s1`, for which the manual score was 0 (inactive).

As to `CCOc1ccc(-n2c(Cc3cc(=O)[nH]c(=O)[nH]3)nnc2SC(C)C(=O)OC)cc1` (stereo unspecified), the manual score was 0 (inactive).

Turning to `O=C1CS/C(=N\C(=O)N2c3ccccc3Sc3ccccc32)N1`, the manual score was 0 (inactive).

For `CC(=O)c1sc(NC(=O)c2cc(-c3ccccc3)nn2-c2ccccc2)nc1C`, the manual score is 0 (inactive).

For `O=C(NC(=S)Nc1ccccn1)c1cc(-c2ccccc2)nc2ccccc12`, the manual score is 1 (active).

For `CCCc1noc2c1/C(=N\O)CC(CC(C)SCC)C2` (stereo unspecified), the manual score is 0 (inactive).

As for `Cc1ccc(C(=O)NC(=S)Nc2ccccc2C(F)(F)F)cc1`, the manual score is 1 (active).

Take `Cc1ccc(NC(=S)N=Nc2c(O)n(C)c3ccc(S(=O)(=O)N4CCOCC4)cc23)cc1`: the manual score is 1 (active).

Regarding `O=C(NC(=S)Nc1ccccc1N1CCCC1)c1ccc(-c2cccc([N+](=O)[O-])c2)o1`, the manual score was 0.5 (inactive).

Turning to `Clc1ccccc1-c1nnc2sc(-c3ccc4c(c3)OCO4)nn12`, the manual score was 0 (inactive).

Regarding `O=C(CCCc1nc(-c2ccc(Cl)cc2)no1)Nc1cccnc1`, the manual score is 0 (inactive).

As for `Cc1ccc(N=Cc2cc3c(cc2O)OC(N)=C(C#N)C3c2ccccc2)cc1` (stereo unspecified), the manual score was -1 (active).

With `Cn1c(N2CCCC2)nc2c1c(=O)n(Cc1ccc(Cl)cc1)c(=O)n2C`, the manual score was 0 (inactive).

Turning to `CCNC(=S)N/N=C(\C)c1ccc(Cl)s1`, the manual score was 1 (active).

Turning to `CCOC(=O)C1CCCN(c2nc(C)nc3c2oc2ccccc23)C1` (stereo unspecified), the manual score was 0 (inactive).

As to `Cc1ccc(/C=N\NC(=O)c2cc([N+](=O)[O-])cc([N+](=O)[O-])c2)o1`, the manual score was 1 (active).

As for `CCN(CC)c1ccc(C(=O)NC(=S)N2CCN(Cc3ccc4c(c3)OCO4)CC2)cc1`, the manual score was 1 (active).

For the compound `O=C(Nc1ccc(Br)cc1)C1CCC(=O)N1Cc1ccccc1Cl` (stereo unspecified), the manual score was 0 (inactive).

Regarding `Cc1ccsc1/C=N/NC(=O)c1sccc1C`, the manual score is 1 (active).

Take `C/C(CC(=O)NC(C)C)=N\NC(=O)COc1cc(C)c(Br)cc1Br`: the manual score was 0 (inactive).

For `COC(=O)c1c(NS(=O)(=O)Cc2ccccc2)sc2c1CCCC2`, the manual score is 1 (active).

Regarding `COc1ccccc1C(=O)NNC(=S)NC(=O)c1ccco1`, the manual score was 1 (active).

For the compound `CN1C=CC2=C(C#N)C(N)C(C#N)(C#N)C(c3ccccc3)C2C1` (stereo unspecified), the manual score is 3 (inactive).

Take `CCC1=NN(C(=O)c2cccc(Br)c2)C(O)(c2ccc(Br)cc2)C1` (stereo unspecified): the manual score is 1 (active).

Consider `C=C(C)CNC(=S)N/N=C(\C)c1ccc(Cl)s1`, for which the manual score is 1 (active).

Regarding `Cc1ccc(NC(=O)CN2c3cccc4cccc(c34)S2(=O)=O)cc1S(=O)(=O)N1CCOCC1`, the manual score was 0 (inactive).

On to `CCCOC(=O)c1ccc(-c2c(C)noc2-c2ccc(OC)cc2O)o1`, for which the manual score was -1 (active).

As for `Oc1c(C=NCc2ccncc2)sc2ccccc12`, the manual score is 0 (inactive).

As for `CC(C)CNC(=S)NC(=O)c1ccc(F)cc1`, the manual score was 1 (active).

Turning to `O=C(c1ccc(-c2ccccc2)cc1)N1CCN(c2ncccn2)CC1`, the manual score was 0 (inactive).

In the case of `CCCC(=O)Nc1ccccc1N1CCN(C(=O)c2ccccc2)CC1`, the manual score is -1 (active).

`COc1ccc(N2CCN(c3nc4c(c(=O)n(C)c(=O)n4C)n3Cc3ccccc3)CC2)cc1`: the manual score is 0 (inactive).

Regarding `N#Cc1ccsc1NC(=O)CN1CCN(c2ccc(O)cc2)CC1`, the manual score was 0 (inactive).

Regarding `COC(=O)[C@H](CC(C)C)NC(=O)Nc1ccc2c(c1)OCCO2`, the manual score is 0 (inactive).

Regarding `COc1ccc(NC(=O)Nc2ccccc2C(=O)N2CCCC2)cc1`, the manual score was 0 (inactive).

As to `COC(=O)c1ccc2c(=O)n(CC3CCCO3)c(=S)[nH]c2c1` (stereo unspecified), the manual score was 1 (active).

On to `Oc1[nH]c2ccccc2c1N=NC(=S)NCCc1ccccc1`, for which the manual score is 1 (active).

Regarding `COc1ccc(-c2c3c(=O)n(C)c(=O)n(C)c3cn2-c2ccccc2)cc1`, the manual score was 0 (inactive).

For `COC(=O)C1CCCN1C(=O)c1cccs1` (stereo unspecified), the manual score is 0 (inactive).

Regarding `CC(C)(C)NC(=O)C(=O)NNC(=O)c1ccc(C(C)(C)C)cc1`, the manual score was 1 (active).

For `O=C(NC(=S)Nc1ccc(Cl)cn1)c1cccs1`, the manual score is 1 (active).

As for `CC1(C)NC(=O)N(CC(O)COc2ccc(-c3ccc(C#N)cc3)cc2)C1=O` (stereo unspecified), the manual score is 0 (inactive).

For `c1ccc2c(c1)oc1c(N3CCN(Cc4ccc5c(c4)OCO5)CC3)ncnc12`, the manual score was 0 (inactive).

As for `CN(C)CCCNC(=O)c1ccc(-c2nc(-c3ccc(Cl)cc3)cs2)cc1`, the manual score was 0 (inactive).

Turning to `O=c1sc(N2CCN(c3ccccc3F)CC2)nc2ccsc12`, the manual score is 0 (inactive).

Take `CCCC(=O)Nc1ccc(NC(=O)C2CC2)cn1`: the manual score is 0 (inactive).

`CC1(C)CC2CC(C)(CN2C(=S)NC(=O)c2ccccc2Cl)C1` (stereo unspecified): the manual score is 1 (active).

On to `Cc1ccc(S(=O)(=O)c2c(C)cc(C)nc2Cl)c(C)c1`, for which the manual score was 0 (inactive).

For the compound `S=c1[nH]c2cc(Cl)ccc2s1`, the manual score is 1 (active).

For `CCCC(c1c(C)n(C)n(-c2ccccc2)c1=O)c1c(C)n(C)n(-c2ccccc2)c1=O`, the manual score was 0 (inactive).

Regarding `O=C(C1CCN(c2ncnc3c2sc2cccc(F)c23)CC1)N1CCOCC1`, the manual score was -0.5 (inactive).

`O=C(NC(=S)N1CCCc2ccccc21)c1ccccc1`: the manual score is 1 (active).

Regarding `CCc1cccc(CC)c1-n1c(SCC(=O)N2CCc3ccccc3C2)nnc1-c1cccnc1`, the manual score is 0 (inactive).

On to `CCCn1c(=N)c(C(=O)NCc2ccc3c(c2)OCO3)cc2c(=O)n3cccc(C)c3nc21`, for which the manual score is 0 (inactive).

Turning to `Cc1ccc2nsnc2c1NC(=S)NC(=O)c1ccco1`, the manual score was 1 (active).

Turning to `CCCSc1nnc(Nc2ccccc2C)s1`, the manual score was 0 (inactive).

With `Cc1ccc(NCC(=O)Nc2cccc(S(=O)(=O)N(C)C)c2)c(Cl)c1`, the manual score was 0 (inactive).

With `O=C(Nc1nnc(-c2cccs2)o1)c1cccc(F)c1`, the manual score was 1 (active).

In the case of `Cc1c(C(=O)NC(=S)Nc2ccccc2N2CCCC2)cccc1[N+](=O)[O-]`, the manual score was 1 (active).

`COC(=O)c1ccc(NC(=O)CSc2nnc(COc3ccccc3)n2C)cc1`: the manual score is 3 (inactive).

Consider `C/C(=N\NC(=S)NCCc1ccccc1)c1ccc(C)cc1`, for which the manual score was 0 (inactive).

For `Cc1cc(N2C(=O)C(O)=C(C(=O)c3ccc(C)o3)C2c2cccs2)no1` (stereo unspecified), the manual score was -1 (active).

For the compound `O=C(NCc1ccc2c(c1)OCO2)C1CCN(Cc2cnn(-c3ccccc3)c2-n2cccc2)CC1`, the manual score was 0 (inactive).

Turning to `CCOc1ccc(-n2c(SCc3nc(-c4cccs4)no3)nnc2-c2ccncc2)cc1`, the manual score was 0 (inactive).

In the case of `C=CCN(CC=C)S(=O)(=O)c1ccc(NC(=S)NC(=O)c2ccco2)cc1`, the manual score was 0.5 (inactive).

For the compound `O=C(N/N=C\c1ccc(Cl)s1)c1cccs1`, the manual score is 1 (active).

Turning to `O=C(NC(=S)NCCc1ccccc1)c1ccccc1`, the manual score is 1 (active).

Take `O=C(NC(=S)N1CCCCC1)C12CC3CC(CC(C3)C1)C2`: the manual score is 1 (active).

Take `CCOC(=O)Cc1csc(NC(=S)NC(=O)c2ccccc2)n1`: the manual score is 1 (active).

As for `CC1CCCCN1CC(=O)Nc1ccc(Oc2ccccc2)cc1` (stereo unspecified), the manual score was 0 (inactive).

For the compound `N#CC1=C(N)SC(N)=C(C#N)C1CCc1ccccc1`, the manual score is 0 (inactive).

As for `CCN(CC)S(=O)(=O)c1cc(NC(=O)Cn2cnc3ccccc3c2=O)ccc1C`, the manual score is 0 (inactive).

Turning to `CNC(=S)N1CCN(c2ccc(OC)cc2)CC1`, the manual score was 0 (inactive).

Take `Cc1ccccc1C(=O)NNC(=O)C(=O)Nc1cccc(Cl)c1C`: the manual score is 1 (active).

As to `COc1ccc2nc(NC(=S)N(C)C)sc2c1`, the manual score is 1 (active).

With `O=C(Nc1nnc(-c2ccc(Cl)cc2)o1)c1ccc(N2C(=O)CCC2=O)cc1`, the manual score was 1 (active).

As to `COC(=O)Nc1nc(C)c(C(=O)N(C)C)s1`, the manual score was 0 (inactive).

For the compound `S=C1Nc2ccccc2Sc2ccc(Cl)cc21`, the manual score is 0 (inactive).

With `CN(C)S(=O)(=O)c1cccc(NC(=S)Nc2cc(Cl)cc(Cl)c2)c1`, the manual score is 0 (inactive).

Regarding `Clc1ccc(Cl)c(OCc2cc(-c3ccccc3Cl)on2)c1`, the manual score is 0 (inactive).

Regarding `CCOC(=O)c1c(C)[nH]c2c1cc(O)c1ccccc12`, the manual score was 0 (inactive).

On to `CCN(CC)CCN1C(=O)c2oc3ccccc3c(=O)c2C1c1ccc(C)cc1` (stereo unspecified), for which the manual score is 0 (inactive).

Turning to `CC(=O)Nc1ccc(C(=O)CSc2nc3ccc(C)cc3[nH]2)cc1`, the manual score is 0 (inactive).

On to `Cc1ccc(NC(=O)COc2cccnc2[N+](=O)[O-])cc1S(=O)(=O)N1CCCCC1`, for which the manual score was 0 (inactive).

With `Cc1oncc1C(=S)Nc1ccccc1`, the manual score is 0 (inactive).

`O=C(Cc1ccccc1)Nc1nc(=O)c2ccccc2s1`: the manual score is 1 (active).

With `NC1=NC2(CCCCC2)n2c(nc3ccccc32)N1`, the manual score was 0 (inactive).

As to `CCOC(=O)N1CCN(c2c(F)cc3[nH]c(=S)[nH]c3c2Br)CC1`, the manual score is 0 (inactive).
